# Source: PubChem BioAssay (NCI)
# About 83,000 compounds went through this panel and 20% of them were active in at least one assay; those are over-represented in the sample as a whole.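 Single-dose data. Exposure time 48 hours. Values below 10 considered active.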 Unmarked numbers belong to inactive results. Calls of active or inactive are those of the source.
# Test system: SF-539 CNS
# Test: NCI-60 one-dose screen, 48 h (100 = growth as untreated, 0 = no growth, -100 = all killed)
# Settings: 10 µM unless noted
row,SMILES,growth
1,CN(C)C(=S)N=Nc1c(O)[nH]c2ccccc12,9.37% (active)
2,NC(N)=N/N=C(/c1ccccc1)c1ccc(F)cc1,-33.5% (active)
3,CC(=O)c1cc2c(N)c(C(=O)Nc3cccc4ccccc34)sc2nc1C,-15% (active)
4,O=c1ccccc(-c2ccc(Br)cc2)c1O,-0.947% (active)
5,CCCCC(=O)OCC1OC(n2cnc3c(=S)nc[nH]c32)C(OC(=O)CCCC)C1OC(=O)CCCC (centres undefined),20.2%
6,CC/C=C\C[C@H]1C/C=C2/C(=O)C=C[C@H]2C/C=C\CCCC(=O)O1,14.7%
7,CCNc1ncnc2c1cnn2C1CCCO1 (centres undefined),105%
8,C=C1C(=O)O[C@H]2[C@H]1CC/C(COC(=O)NCCc1ccc(OC)c(OC)c1)=C\CC[C@@]1(C)O[C@@H]21,47.2%
9,O=C(Cc1ccc(/C=C/C(=O)c2ncc[nH]2)cc1)Nc1ccc(F)cc1,-21.7% (active)
10,Clc1ccc2c(NCCCNc3nc(-n4ccnc4)nc4ccccc34)ccnc2c1,76.1%
11,CCc1nc(N)nc(N)c1C#CC(C)c1ccc(-c2ccncc2)cc1Cl (centres undefined),4.42% (active)
12,Cc1cc2c3ccccc3ccc2[n+]2ccccc12,42.5%
13,COc1ccc(SC2c3ccc(C)cc3Oc3nc(N)c(C#N)c(N)c32)cc1 (centres undefined),-75.4% (active)
14,NC(=NC1C2CC3CC(C2)CC1C3)Nc1ccc(I)cc1 (centres undefined),32%
15,CC(=O)OCCC/C(=C/c1cc2ccccc2c2ccccc12)[N+](=O)[O-],-100% (active)
16,COc1cc(C(=O)/C=C/c2cccnc2Nc2ccc(Cl)cc2)cc(OC)c1OC,-80.2% (active)
17,CCOc1ccc(-n2nc(C(=O)Nc3cc(OC)c(OC)c(OC)c3)nc2-c2cc(OC)c(OC)c(OC)c2)cc1,87.8%
18,CC(=O)Oc1ccc(Cl)cc1CN(C(C)=O)C1CCCCC1,111%
19,COc1cc(-c2nn(-c3ccc(Br)cc3)cc2C(=O)O)ccc1O,128%
20,COc1cc2nnc3c4cccnc4[nH]c3c2cc1OC,54.9%

row,SMILES,growth
1,CCNC(=O)Oc1ccc(/C(=C(\C)c2ccc(Cl)cc2)c2ccc(OCCN(CC)CC)cc2)cc1,58.2%
2,CCc1nc(N)nc(N)c1C#CC(C)c1cc(-c2ccnc(C)c2)c2oc(C)nc2c1 (centres undefined),-27.3% (active)
3,CC1=C(O)C(=O)C(C(C#N)(C#N)C(C#N)C#N)C1 (centres undefined),104%
4,CN(C)c1ccc(NC(=O)c2ccc(/C=C/C(=O)c3ncc[nH]3)cc2)cc1,6.24% (active)
5,CN(C)c1ccc(N=Nc2ccccn2)c(O)c1,0.733% (active)
6,O=C1C=CC(=O)N1c1ccc2c(c1)Cc1cc(F)ccc1-2,101%
7,CCCCn1cnc2c(Sc3c([N+](=O)[O-])ncn3C)nc(N)nc21,105%
8,NC(CSC(c1ccccc1)(c1ccccc1)c1ccc(Cl)cc1)C(=O)O (centres undefined),-12.3% (active)
9,Oc1ccc(N=Cc2ccccc2O)cc1,79.9%
10,Clc1ccc2c(NCCNc3nc(N4CCCCC4)nc4ccccc34)ccnc2c1,-83.6% (active)
11,CCN1CCN(c2nc(NCCCNc3ccnc4cc(Cl)ccc34)c3ccccc3n2)CC1,-74.4% (active)
12,CCOC(=O)c1sc(Nc2ccc(Cl)cc2)nc1C,25.3%
13,CN1C(=O)C2(SCC(C(=O)NCc3ccccc3)N2C(=O)C2CCCCC2)c2ccccc21 (centres undefined),123%
14,CSc1ccc(-c2ccccc(=O)c2O)cc1,4.03% (active)
15,CC(=O)c1cc2c(N)c(C(=O)Nc3cccc(F)c3C)sc2nc1C,93.5%
16,COc1ccc2c(c1)C(=O)/C(=C/c1ccccn1)CC2,72%
17,O=C(Cc1ccc(/C=C/C(=O)c2ncc[nH]2)cc1)Nc1ccccc1,-23.3% (active)
18,COc1cccc2c1C(=O)c1c(O)c3c(c(O)c1C2=O)C[C@](O)(C(=O)CO)C[C@H]3O[C@@H]1C[C@@H](NC(=O)CCCN(C)C2(c3ccc(F)cc3)CC3CCC2C3)[C@H](O)[C@@H](C)O1 (some centres undefined),-81.6% (active)
19,COc1cccc2c1C(=O)c1c(O)c3c(c(O)c1C2=O)C[C@](O)(C(=O)CO)C[C@H]3O[C@@H]1C[C@@H](NC(=O)CCCCCN(C)C2(c3ccc(F)cc3)CC3CCC2C3)[C@H](O)[C@@H](C)O1 (some centres undefined),-82.9% (active)
